D2 ag-1: agonists of human D2 dopamine receptor. P14416. HEK293 T-REx D2 cells, calcium flux agonist mode. activation, % at 2 µM. 0.53% of 340,000 active;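 active means activation over 3 SD above normal in the single-dose calcium agonist read, cut at about 30% in these data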
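In this primary screen, compounds producing a positive calcium signal within 180 s of addition to tetracycline-induced, force-coupled HEK293 Trex D2 cells are flagged; cells are dye-loaded with a no-wash calcium kit beforehand.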
D2 ag-2: agonists of human D2 dopamine receptor (beta-arrestin); P14416; DiscoveRx PathHunter D2 beta-arrestin, luminescence, 90 min; 100% = 57 uM dopamine signal; activation, % (concentration not given with the values); 0.084% of 360,000 active; AID 624465; in the data active means activation above about 40%; inconclusive means between about 15% and that limit
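DiscoveRx PathHunter D2 beta-arrestin cells (2,100/well) attached overnight, then compound-stimulated 90 min at 37 C in HBSS/10 mM HEPES/0.1% Tween-20 buffer; beta-galactosidase complementation read by luminescence after 1 h at ambient temperature. Dopamine 57 uM final (EC100) as control.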
D2 antag: D2 dopamine receptor (human) antagonism | P14416 | HEK293 TREx D2 cells, calcium flux, dopamine EC80 | inhibition, % at 10 µM | 2% of 340,000 active | AID 485344; in the data active means inhibition above about 30%; inactive means below that, where a call was filed
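HEK293 T-REx D2 cells, tet-induced, calcium dye no-wash. Cpd pintool add, 180 s kinetic, then EC80 DA, 180 s kinetic. Ca flux read.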
D2 PAM-1: positive allosteric modulators of human D2 dopamine receptor; P14416; HEK293 T-REx D2, calcium flux, EC20 dopamine potentiation; potentiation, % at 10 µM; 0.34% of 340,000 active;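 active means potentiation over 3 SD above the plate norm, cut at about 30% in these data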
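Potentiation of an EC20 dopamine calcium response measured kinetically over 180 s, after a preceding 180 s compound-only read flagging agonists. Cells: inducible Hek293 Trex D2 line, 4000/well, cultured overnight at 30 C before dye loading.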
D2 PAM-2: positive allosteric modulators of human D2 dopamine receptor; 0.23% of 360,000 active; DiscoveRx D2 beta-arrestin cells, luminescence, 90 min; 100% = 57 uM dopamine signal; potentiation, % (concentration not given with the values); P14416; in the data active means potentiation above about 50%; inconclusive means mostly about 30% to 49%
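PathHunter D2 cells, attached overnight at 37 deg C, received compound in DMSO plus dopamine at EC20 (50 nM final) for 90 min at 37 deg C. Beta-arrestin recruitment was read as luminescence after 1 h with detection reagent at ambient temperature.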
D3 ag: D3 receptor agonism confirmed, beta-arrestin readout; shares compounds with D2 ag-1; DiscoveRx D3 beta-arrestin cells, luminescence, 90 min; Potency, µM (top dose mostly 76.9 µM), hits mostly activators; 4% of 2,300 active; AID 720506; further: nearly all actives have a fitted effect of over 70% in size
Target sequence (P35462 whole entry, looked up): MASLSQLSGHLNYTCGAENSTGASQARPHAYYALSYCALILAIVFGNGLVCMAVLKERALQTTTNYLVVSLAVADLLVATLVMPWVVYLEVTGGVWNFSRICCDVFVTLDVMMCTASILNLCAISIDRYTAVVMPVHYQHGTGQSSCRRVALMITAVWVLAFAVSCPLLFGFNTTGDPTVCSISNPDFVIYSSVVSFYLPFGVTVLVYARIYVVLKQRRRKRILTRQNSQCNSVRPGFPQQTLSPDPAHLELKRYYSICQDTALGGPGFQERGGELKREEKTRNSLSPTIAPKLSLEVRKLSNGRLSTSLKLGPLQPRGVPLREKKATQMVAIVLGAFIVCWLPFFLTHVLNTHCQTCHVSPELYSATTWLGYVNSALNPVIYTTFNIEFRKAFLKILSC
D2 ag-3: D2 receptor agonism, beta-arrestin counterscreen; shares compounds with D2 ag-1; DiscoveRx PathHunter D2 beta-arrestin, luminescence, 90 min; response scale: percent relative to full dopamine signal; Potency, µM (highest dose often 76.9 µM), most hits filed as activators; 5.9% of 2,300 active; AID 720507; further: nearly all actives have a fitted effect of over 70% in size
Hits are given with their value; . = inactive; ? = inconclusive; / = no result given; ! = a repeat was not active. Hits are enriched below; roughly 2.4% of the tested compounds scored in any of these assays. Unless noted, the call rests on the fitted dose curve; in most records, active means well fitted activation curve with a large enough effect; inconclusive means small, poorly fitted or top-dose-only effect; inactive means flat fitted curve, though single readings scatter.

SMILES | D2 ag-1 | D2 ag-2 | D2 antag | D2 PAM-1 | D2 PAM-2 | D3 ag | D2 ag-3
O=C(c1ccc2c(c1)OCO2)N1CCCC(c2ccccc2)C1 (stereo not given) | . | . | 55 | . | . | . | .
O=C(C[C@H]1C(=O)N(Cc2ccccc2)C[C@@H]1c1ccc(Br)cc1)Nc1ccc(Br)cc1 | / | . | / | / | . | / | /
CCOC(=O)C1=CN(CC2CCCCC2)CCC1=O | / | . | / | / | / | / | /
COc1ccc(C2(C)NC(=O)N(CC(=O)Nc3cccnc3Cl)C2=O)cc1 (stereo not given) | . | . | . | . | . | / | /
COc1ccc(N2CCN(CCCNC(=O)Nc3ccccc3)CC2)cc1 | . | . | . | . | . | / | /
COc1cc2c(=O)n(Cc3ccccc3Cl)c(=O)n(CC(=O)Nc3ccccc3)c2cc1OC | . | / | / | / | / | / | /
COc1ccccc1C(=O)NCCC(=O)NCCOc1ccccc1 | . | . | . | . | . | / | /
CCN(Cc1ccccc1)C(=O)Cn1c(=O)n(-c2ccc(Cl)cc2)c(=O)c2c(C)c(C)sc21 | . | / | / | . | / | / | /
COc1ccc2[nH]cc(C3N4CC5(C)CN3CC(C)(C4)C5=O)c2c1 (stereo not given) | 58 | . | . | . | . | . | .
CSCCC(NC(=O)COc1ccccc1)C(=O)N1CC(C)OC(C)C1 (stereo not given) | . | . | . | . | . | . | .
CCN(CC)CC(C)CNC(=O)CN1C(=O)CSc2ccc(S(=O)(=O)N3CCOCC3)cc21 (stereo not given) | 54! | . | . | . | . | . | .
Cc1ccc(C)c(Cn2c(SCC(=O)NCc3ccccc3)nc3ccccc32)c1 | . | / | / | . | / | / | /
Cc1ccc(S(=O)(=O)c2nnn(-c3ccc(F)c(Cl)c3)c2N)cc1 | . | / | / | . | / | / | /
Cc1ccc(S(=O)(=O)Nc2nc3c(s2)C(=O)CC(C)(C)C3)cc1 | . | . | . | . | . | / | /
O=C1C2C3C=CC(CC3)C2C(=O)N1c1ccc([N+](=O)[O-])cc1 (stereo not given) | . | . | . | . | . | / | /
Cc1cc(NC(=O)CSc2nc3cc(Cl)ccc3c(=O)n2CC(C)C)no1 | . | / | . | . | / | / | /
Oc1ccc(C(=S)N2CCN(Cc3ccccc3)CC2)cc1 | . | . | . | . | . | / | /
Cc1cc(=O)oc(C)c1C(=O)N1CCN(Cc2ccc3c(c2)OCO3)CC1 | . | . | . | . | . | . | .
O=C(c1cc2ccccc2o1)N1CCN(CCOc2ccccc2)CC1 | 75.6 | ? | 96.2 | . | . | 0.199µM | ?
CCC(=O)N1c2nc(-c3ccco3)nn2C2(CCCCC2)[C@@H]2CCCC[C@@H]21 | . | / | / | . | / | / | /
Cc1ccccc1CN1CCN(CC(=O)NCCCN2CCN(c3ccc(F)cc3)CC2)C1=O | . | . | 64 | . | . | . | .
C=C(C)Cn1c(SCC(=O)c2ccc(OC)cc2)nc2sc3c(c2c1=O)CCCC3 | . | / | / | . | / | / | /
O=C(NCC(c1ccco1)N1CCN(c2ccccc2F)CC1)c1ccco1 (stereo not given) | 32 | ? | 54 | . | . | ? | ?
CC(=O)c1sc(N/N=C\c2ccc(Br)cc2)nc1C | . | . | . | . | . | / | /
CCCn1c(N)c(C(c2ccc(C(=O)OC)cc2)N2CCN(c3ccccc3)CC2)c(=O)[nH]c1=O (stereo not given) | 47.5 | . | . | . | . | . | .
SMILES | D2 ag-1 | D2 ag-2 | D2 antag | D2 PAM-1 | D2 PAM-2 | D3 ag | D2 ag-3
CCOC(=O)N1CCC(NCCNC(=O)c2ccco2)CC1 | 76 | . | 38 | . | . | . | .
CCC1=C(c2ccc(C)cc2)S(=O)(=O)N=C1N1CCC(C(=O)Nc2ccccc2F)CC1 | . | / | / | . | / | / | /
CC(CCc1ccccc1)NC(=O)COC(=O)c1ccc(S(C)(=O)=O)c([N+](=O)[O-])c1 (stereo not given) | . | . | . | . | . | / | /
COc1ccc(C2c3c(n(C)c4ccccc34)C(=O)N2CC(=O)Nc2cccc(F)c2)cc1 (stereo not given) | . | / | / | . | / | / | /
COc1cc(C2NC(=O)NC(C)=C2C(=O)OCc2ccc(C)cc2)cc(OC)c1O (stereo not given) | . | . | . | . | . | / | /
Cc1cc(Nc2nc3ccccc3c3nnc(C)n23)ccc1Br | / | / | / | . | / | / | /
COc1cc2cc(CNc3ccc(C)cc3)c(=O)n(CC(=O)Nc3ccc(C(C)C)cc3)c2cc1OC | . | / | / | . | / | / | /
COc1cc(/C=N/Nc2cc(C)nc(NS(=O)(=O)c3ccccc3)n2)ccc1O | . | . | . | . | . | . | .
CCN1C(=O)/C(=C/C=C2\N(CC)c3cc(S(=O)(=O)N(C)C)ccc3N2c2ccccc2)SC1=S | . | . | . | . | . | . | .
COc1ccc(NC(=O)CSc2ccc3nnc(CCNC(=O)c4ccccc4)n3n2)cc1 | . | . | . | . | . | . | .
COc1ccccc1NC(=O)C1=C(C)Nc2nc(SCC(=O)c3ccc(C)cc3)nn2C1c1ccc(F)cc1 (stereo not given) | . | / | / | . | / | / | /
COc1ccc(C2c3cc(OC)c(OC)cc3CC(=O)N2c2ccc(C)c(F)c2)cc1 (stereo not given) | / | / | / | . | / | / | /
CCN1CCN(Cc2ccc(OC)c(OCc3ccccc3)c2)CC1 | . | . | . | . | . | / | /
Oc1ccc(-c2csc(-c3cccnc3)n2)cc1O | 31 | . | . | . | . | 16µM | .
O=S(=O)(CCN1CCN(c2ccccn2)CC1)c1ccc(Cl)cc1Cl | 50.3 | . | . | . | . | . | .
COc1ccc(C2OC(=O)CC2C(=O)NCc2ccc(F)cc2)cc1OC (stereo not given) | . | . | . | . | . | . | .
CNC(=S)N(CCc1c(C)[nH]c2ccc(OC)cc12)Cc1cccnc1 | . | . | . | . | . | . | .
Cc1ccc(Nc2nc(N)nc(CN3CCN(c4ccccc4)CC3)n2)cc1Cl | / | ? | / | / | 102 | . | 20µM
COc1ccc(OC)c(CN2CCN(C(=O)c3ccco3)CC2)c1 | 83.4 | ? | 83.0 | . | . | . | .
CN1CCN(c2nc(C#N)cc(-c3ccccc3)n2)CC1 | . | . | . | . | . | / | /
COc1ccccc1NC(=O)c1cc([N+](=O)[O-])ccc1NCCN1C(=O)CCC1=O | 46.9 | . | . | . | . | . | .
O=C(Cn1ccc2ccccc2c1=O)N1CCN(Cc2ccc3c(c2)OCO3)CC1 | 30 | . | . | . | . | . | .
CCOc1ncccc1C(=O)N1CCN(Cc2ccc3c(c2)OCO3)CC1 | 80 | 60 | 75 | . | . | ? | 2.8µM
O=C(COc1ccc2ccccc2c1)NNC(=O)Cc1ccccc1 | . | . | . | . | . | / | /
Cc1ccc(C)c(OCC(=O)NNC(=O)CCN2CCN(c3ccccc3)CC2)c1 | 78.1 | . | 80.0 | . | . | . | ?
CC(=O)N1c2ccc(S(=O)(=O)N3CCC(C(=O)Nc4ncccc4C)CC3)cc2CC1C (stereo not given) | . | . | . | . | . | . | .
Cc1ccc(NC(=O)NCCN2CCN(c3ccccc3)CC2)cc1Cl | 65.7 | . | 64.7 | . | . | . | ?
Cn1c(=O)cc(SCC(=O)N2CCN(c3ccccc3F)CC2)c2ccc(Cl)cc21 | . | / | / | . | / | / | /
Cc1ccc(OC(=O)CSc2nnc(-c3ccc4c(c3)OCO4)o2)c(C)c1 | . | / | / | . | / | / | /

Screening results (PubChem)
